Measurements: PubChem BioAssay AID2546 (National Center for Advancing Translational Sciences (NCATS), 2010)
The whole screen tested about 310,000 compounds, of which about 11,000 (3.5%) were called active. A call without a number means that no potency is given here. Roughly 8% stayed inconclusive and do not appear here. Calls follow the shape of the dose curve; as a rule, active = well fitted inhibition curve with a large enough effect; inconclusive = small, poorly fitted or top-dose-only effect, or effect the other way; inactive = flat fitted curve, though single readings scatter. Many of the other results were omitted from the sample, so actives are more common in it than they were.

Test: VP16 counterscreen qHTS for inhibitors of ROR gamma transcriptional activity;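 also: Gal4-VP16 expression switched on by copper sulfate through the metallothionein promoter; nearly all actives have a fitted effect of over 50% in size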
Settings: Drosophila S2 Gal4-VP16 UAS-luciferase, luminescence, 20 h; series mostly up to 53.6 µM
Potency is read from the fitted curve at half-maximal effect.

With O=C(CN1CCN(C(=O)C2CCCO2)CC1)Nc1c(Cl)cccc1Cl (configuration not stated) as the compound, how does the Potency read?
The Potency was “inactive”.

With CC(C)c1ccc(NC(=O)NC2CCCCC2)cc1 as the compound, how does the Potency read?
Its Potency is “inactive”.

For Cc1ccc(-n2ncc3c2CCCC3NC(=O)c2cnccn2)cc1C (configuration not stated), which Potency is on record?
The Potency was “inactive”.

Which Potency does the source give for O=C(O)COc1ccc(-c2nccc(-c3cccs3)n2)cc1 here?
The Potency was 15.8 µM (active).

For CCc1ccc(C(=O)NN=C2CCCCCC2)s1, which Potency is on record?
Its Potency is “inactive”.

With Cc1c(C)c2ccc(OCC(=O)N3CCN(c4cccc(Cl)c4)CC3)cc2oc1=O as the compound, how does the Potency read?
Its Potency is “inactive”.

Which Potency does the source give for O=C(N/N=C/c1ccccc1O)/C(=C/c1ccccc1)CCO here?
The Potency was 1.12 µM (active).

With COc1ccc(C(=O)NC(=S)NNC(=O)CCc2ccccc2)cc1 as the compound, how does the Potency read?
Its Potency is 15.8 µM (active).

For O=c1onc(-c2c(F)cccc2F)n1-c1ccccc1Cl, which Potency is on record?
Its Potency is “inactive”.

With O=C(Nc1cccc(-c2nc3ccccc3[nH]2)c1)c1ccc(C(=O)Nc2cccc(-c3nc4ccccc4[nH]3)c2)cc1 as the compound, how does the Potency read?
Its Potency is 2.82 µM (active).

With COc1ccc(CCNC(=O)C(=O)NCC2OCCN2S(=O)(=O)c2ccc(F)cc2)cc1OC (configuration not stated) as the compound, how does the Potency read?
Its Potency is “inactive”.

Which Potency does the source give for COc1ccc(-c2c(C)cc3oc(=O)cc(-c4ccccc4)c3c2C)cc1F here?
Its Potency is “inactive”.

With C/C(=N/NC(=O)c1ccncc1)c1ccc2c(c1)OCO2 as the compound, how does the Potency read?
The Potency was “inactive”.

For O=C(N/N=C/c1ccccc1O)C1CCCC1, which Potency is on record?
Its Potency is 0.562 µM (active).

Which Potency does the source give for COc1ccc(NC(=S)NCCN2CCC(C)CC2)cc1 here?
The Potency was “inactive”.

With C/C(=N\NC(N)=S)c1ccncc1 as the compound, how does the Potency read?
Its Potency is “inactive”.

For CCc1cc(-c2n[nH]c(=S)n2CC(C)C)cs1, which Potency is on record?
The Potency was 11.2 µM (active).

Which Potency does the source give for N#C/C(=C(/O)COC(=O)COc1ccc(Cl)cc1)c1nc2ccccc2[nH]1 here?
Its Potency is 12.6 µM (active).

For COC(=O)/C=C\C(=O)Nc1cccc([N+](=O)[O-])c1, which Potency is on record?
Its Potency is 1.26 µM (active).

Which Potency does the source give for COc1cc(C)c(C)cc1S(=O)(=O)N1CCCc2ccccc21 here?
Its Potency is “inactive”.

Which Potency does the source give for O=C(Cc1cccs1)N/N=C/c1ccc(OCc2ccccc2)cc1 here?
The Potency was “inactive”.

Which Potency does the source give for COc1cccc(NC(=O)CCc2nnc3ccc(N4CCC(C)CC4)nn23)c1 here?
Its Potency is “inactive”.

With COc1cc2ccccc2cc1C(=O)Nc1ccc(NC(=O)c2cccs2)cc1 as the compound, how does the Potency read?
Its Potency is “inactive”.

Which Potency does the source give for Cc1cccc(C)c1NC(=O)C(c1ccccc1)N1CC(=O)Nc2ccccc21 (configuration not stated) here?
The Potency was “inactive”.

For O=C(CCl)NNc1nc(-c2ccccc2)c2cc(Cl)ccc2n1, which Potency is on record?
The Potency was 17.8 µM (active).

For O=C(Nc1cccc(Cl)c1Cl)c1ccccc1NC(=O)C1CC=CCC1C(=O)O (configuration not stated), which Potency is on record?
The Potency was “inactive”.

For Cc1ccccc1-n1c(C)cc(/C=N/NC(=O)c2ccc(CN3CCOCC3)cc2)c1C, which activity, negative = inhibition is on record?
Its activity, negative = inhibition is -2.91% [at 0.365 µM] (inactive).

For Cc1cc(=O)[nH]c(=S)[nH]1, which Potency is on record?
The Potency was “inactive”.

With CCOC(=O)C1=C(NC(=S)NC(=O)c2ccccc2)c2ccccc2CC1(C)C as the compound, how does the Potency read?
Its Potency is 11.2 µM (active).

Which Potency does the source give for CCc1nn(CCCC(=O)Nc2ccc(C)c(C)c2)c(=O)c2cc3occc3n12 here?
Its Potency is “inactive”.

For CC(C)NC(=O)C(c1ccc(F)cc1)N(C(=O)CCC(=O)Nc1ccccn1)c1ccccc1F (configuration not stated), which Potency is on record?
Its Potency is “inactive”.

With CC(C)(C)C(=O)Cn1c(NCCO)nc2ccccc21 as the compound, how does the Potency read?
Its Potency is “inactive”.

Which Potency does the source give for COC(=O)CNC(=O)c1ccc(OC2CCN(C(=O)C3CC3)CC2)cc1 here?
The Potency was “inactive”.

Which Potency does the source give for O=C1C=CC(=O)N1c1ccc(N2CCCCC2)cc1 here?
The Potency was 8.91 µM (active).

With COc1cc2[nH]c(=S)n(CCN3CCCCC3C)c(=O)c2cc1OC (configuration not stated) as the compound, how does the Potency read?
Its Potency is “inactive”.

For CCOc1ccc(NC(=O)c2nc(SCC)ncc2Cl)cc1, which Potency is on record?
The Potency was “inactive”.

Which Potency does the source give for COc1ccc(N2C(=O)C(Cc3ccccc3)NC2=S)cc1 (configuration not stated) here?
Its Potency is “inactive”.

With Cc1cccn2c(=O)c3cc(C(=O)NCC4CCCO4)c(=N)n(Cc4ccc(F)cc4)c3nc12 (configuration not stated) as the compound, how does the Potency read?
The Potency was “inactive”.

Which Potency does the source give for Cc1ccc(NC(=S)N(CCCN2CCC(C)CC2)Cc2ccco2)cc1 here?
The Potency was “inactive”.

With Cc1cc(/C=N/Nc2ccc([N+](=O)[O-])cn2)c(C)n1-c1cccc(C(=O)O)c1 as the compound, how does the Potency read?
The Potency was “inactive”.

Which Potency does the source give for Cc1nc2ccc(S(=O)(=O)N(C)CC(=O)NC(C)c3ccccc3)cc2s1 (configuration not stated) here?
Its Potency is “inactive”.

With Cc1ccc(Nc2ncnc3c2cnn3C)c(C)c1 as the compound, how does the Potency read?
The Potency was “inactive”.

With Cc1nnc(NC(=O)C(c2ccccc2)c2ccccc2)s1 as the compound, how does the Potency read?
Its Potency is “inactive”.

With CC(C)=CCCC(C)CN1CCC(n2nccc2NC(=O)c2ccccc2)CC1 (configuration not stated) as the compound, how does the Potency read?
Its Potency is “inactive”.

Which Potency does the source give for Cc1ccc2occ(/C=N/NC(=O)c3ccccc3C)c(=O)c2c1 here?
Its Potency is “inactive”.

For Cc1ccc(-c2ccc(=O)n(Cc3ccc(F)cc3Cl)n2)cc1, which Potency is on record?
The Potency was “inactive”.

Which Potency does the source give for O=C(Cc1c(Cl)cccc1Cl)NC1CC1 here?
The Potency was “inactive”.

Which Potency does the source give for CC(=O)c1nn(-c2cccc(C(F)(F)F)c2)c(=O)[nH]c1=O here?
Its Potency is “inactive”.

For O=C(NCc1ccc2c(c1)OCO2)c1cc(F)c(F)cc1Cl, which Potency is on record?
Its Potency is “inactive”.

With Cc1cc(/C=N/NC(N)=O)c(C)n1C1CCCCC1 as the compound, how does the Potency read?
The Potency was “inactive”.

For COc1cc2c(cc1OC)/C(=C/C(=O)c1ccc(NC(C)=O)cc1)NCC2, which Potency is on record?
The Potency was “inactive”.

Which Potency does the source give for Cc1cc(NC(=O)COc2ccc(Cl)cc2Cl)n(CCC#N)n1 here?
The Potency was “inactive”.

For CCc1ccccc1NC(=O)c1ccc2snnc2c1, which Potency is on record?
Its Potency is “inactive”.

For CCC(=O)c1ccc(OC(=O)/C=C/c2cc(OC)c(OC)c(OC)c2)cc1, which Potency is on record?
The Potency was “inactive”.

Which Potency does the source give for COC(=O)c1ccc2c(=O)n(CC3CCCO3)c(=S)[nH]c2c1 (configuration not stated) here?
Its Potency is 5.01 µM (active).

For Cc1ccc(-c2csc(-c3c[nH]c4ccccc34)n2)cc1, which Potency is on record?
The Potency was “inactive”.

With Cc1ccc(C(=O)CCC(=O)N(C)CC(=O)Nc2c(Cl)cccc2Cl)cc1 as the compound, how does the Potency read?
The Potency was “inactive”.
